# The campaign covered roughly 1,200 compounds. About 480 (40%) were called active. Not shown: some 29% with an inconclusive outcome. The list shows a part of the results. Values without a mark were called inactive. The call rests on the fitted dose curve; in most records, active means well fitted inhibition curve with a large enough effect; inconclusive means small, poorly fitted or top-dose-only effect; inactive means no such curve, though single readings can be large or run the other way.
# Experiment: qHTS Assay to Find Inhibitors of Chronic Active B-Cell Receptor Signaling: Hit Validation in Primary Screen; further: nearly all actives have a fitted effect of over 75% in size
# Conditions: ABC-DLBCL IkB-luc/CBR ratio luminescence, 4 h; series mostly up to 46.1 µM; activity change, negative = inhibition: at the top concentration
# Outline: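 TMD8 ABC-DLBCL cells carrying doxycycline-inducible IkBa-green luciferase fusion and free red luciferase, 0.5% FBS, dosed 46 uM–3 nM with doxycycline for 4 h at 37C. Green/red luminescence ratio normalized to basal and 10 uM MG-132.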
# On the % scale 0 is the no-effect control and ±100 the full control effect; potency means the concentration at half of the fitted maximal effect.
SMILES,"activity change, negative = inhibition",Potency
CC(C)n1c(SCC(=O)Nc2ccccc2)nc2c1c(=O)n(C)c(=O)n2C,–,18.4 µM (active)
N#CCSc1nc(N)c(C#N)c(C2CCCCC2)c1C#N,-9.34%,–
C(=N\Nc1nc2ccccc2[nH]1)/C1CCCCC1,2.77%,–
Fc1ccc(NC(=S)N/N=C/c2ccc(F)c(F)c2)cc1,32.7%,–
CCN(CC)S(=O)(=O)c1ccc(N/N=C(\C)c2ccc(OC)cc2O)nc1,-5.21%,–
CCCC(=O)Nc1ccc(C(=O)N/N=C/c2cccnc2)cc1,-1.77%,–
O=Cc1ccccc1OCCOc1ccccc1C=O,–,20.6 µM (active)
C=CCNc1ncnc2c1ncn2C1OC(CO)C(O)C1O (stereo unspecified),–,23.1 µM (active)
O=C(COc1ccc(C(=O)c2ccccc2)cc1)NCc1ccc(F)cc1,–,4.61 µM (active)
COc1ccc2c(c1)C(C)=CC(C)(C)N2S(=O)(=O)c1ccc(Br)cc1,–,3.26 µM (active)
COc1ccc(C(=O)n2c(-c3ccco3)nc3ccccc32)cc1,–,18.4 µM (active)
CC[C@]12c3[nH]c4cc(CCC(=O)N(C)C)ccc4c3CCN1C(=O)[C@@H](CC(=O)NCCc1ccccn1)C[C@@H]2C(=O)N1CCN(C(=O)C2CC2)CC1,-7.85%,–
CCOC(=O)c1[nH]c(C)c(C(=O)OCC)c1C,–,18.4 µM (active)
CC1=CC(C)(C)N(S(=O)(=O)c2ccc(C)cc2)c2ccccc21,–,14.6 µM (active)
CCOCCCNC(=O)c1ccc2c(c1)N=C(CC)c1cc(Br)ccc1S2,–,0.259 µM (active)
CCOc1cc(C(=O)N/N=C/C(Br)=C/c2ccccc2)cc(OCC)c1OCC,–,2.59 µM (active)
O=C1N/C(=N/N=C/c2ccccc2O)SC1Cc1ccc(F)cc1 (stereo unspecified),–,9.2 µM (active)
CCC(=O)Nc1nonc1-c1nc2ccccc2n1Cc1cccc2ccccc12,–,2.91 µM (active)
CCOc1ccccc1N=NC1C(=O)N(C(N)=S)N=C1C (stereo unspecified),24.5%,–
COc1ccc(N=N/C(=C\O)C(=O)c2ccco2)cc1,118%,–
CCOc1ccc(S(=O)(=O)Nc2ccc3oc(C)c(C(=O)OCCOC)c3c2)cc1,–,8.2 µM (active)
CCOc1c(Br)cc(CNc2ccc3c(c2)OCCO3)cc1OC,–,10.3 µM (active)
CCCCNC(=S)NNC(=O)CCn1nc(C)c(Br)c1C,-4.91%,–
Cc1ccc(C(=O)c2cc([N+](=O)[O-])ccc2N2CCCCC2)cc1,–,2.31 µM (active)

SMILES,"activity change, negative = inhibition",Potency
O=[N+]([O-])c1cc(O)c2ncccc2c1,-2.48%,–
FC(F)(F)c1nnc2ccc(Cl)nn12,2.64%,–
O=C(CNCc1ccccc1)Nc1ccc(Oc2ccccc2)cc1,-2.09%,–
CCN(C(=O)c1cnc(NC(C)C)cc1C(F)(F)F)c1ccc(Cl)cc1Cl,-22.7%,–
OCc1ccnc2c(O)cccc12,3.41%,–
COc1cc(-c2c(-c3cc(OC)c(OC)c(OC)c3)noc2C)ccc1F,–,1.3 µM (active)
COc1ccccc1C1C2=C(COC2=O)Nc2cc3c(cc21)OCO3 (stereo unspecified),–,1.3 µM (active)
Cc1cccc(C)c1OCC(=O)N/N=C/C=C/c1ccco1,-9.1%,–
CCOC(=O)c1c(C=O)c2sc(C)cc2n1C,42.4%,–
Nc1ncnc2c1ncn2[C@@H]1O[C@H](COP(=O)(O)O)[C@@H](O)[C@H]1O,110%,–
N#Cc1cccc2c1-c1ccccc1/C2=N/NC(N)=S,126%,–
CCOC(=O)/C=C/C(=O)OCC(=O)Nc1ccc(OC)c(Cl)c1,-7.12%,–
C=CCNC(=S)N/N=C/c1ccc(C(F)(F)F)cc1,-0.319%,–
Cc1nn(CCC(=O)NNC(=S)NCC(C)C)c(C)c1Br,-4.7%,–
O=C(/C=C\c1ccco1)Nc1cc([N+](=O)[O-])ccc1F,–,1.84 µM (active)
CCn1ncc(C2=NOC(C(=O)NCc3ccccc3)C2)c1C (stereo unspecified),–,18.4 µM (active)
COc1cc(-c2noc(C)c2/C=C/c2ccc(N)cc2)cc(OC)c1OC,–,1.3 µM (active)
COc1ccccc1NC(=O)c1c(N=Cc2c(O)ccc3ccccc23)cnn1C,–,3.26 µM (active)
CCN(CC)c1ccc2cc(-c3nc4ccccc4n3C)c(=O)oc2c1,–,0.58 µM (active)
S=C(Nc1ccccc1Cl)N(Cc1ccccc1)Cc1ccccn1,-2.47%,–
CCOC(=O)c1cnc(Nc2nc3ccccc3o2)nc1CSC(=S)N1CCCCC1,-3.65%,–
COc1cc(C(=O)N/N=C(\Cc2ncc[nH]2)c2ccccc2)cc(OC)c1OC,-14%,–
COc1ccccc1-c1nnc2n1N=C(c1ccc(O)c(O)c1)CS2,–,0.206 µM (active)
CCc1ccc2oc(=O)cc(CN3CCCCC3C)c2c1 (stereo unspecified),-10.3%,–

SMILES,"activity change, negative = inhibition",Potency
Cc1ccc(Nc2nc(-c3c(C)nc4ncccn34)cs2)cc1,–,4.11 µM (active)
COC(=O)COc1cccc2c(=O)n(CC(=O)NCc3ccccc3)ccc12,–,9.2 µM (active)
Cc1ccc(S(=O)(=O)Nc2cccc3cccnc23)cc1,–,8.2 µM (active)
Cn1cccc1/C=C1\SC(=Nc2ccc(O)cc2)NC1=O,–,1.03 µM (active)
COc1ccc(NC(=S)NC(=O)/C=C/c2ccco2)cc1,-12.3%,–
CC1CCC(n2c(=S)[nH]c3ccccc3c2=O)CC1 (stereo unspecified),-10.4%,–
C/C(CCC(C)C)=N\NC(=O)COc1ccccc1-c1ccccc1,-6.47%,–
COC1=CC(=O)CC(C)C12Oc1c(Cl)c(OC)cc(OC)c1C2=O (stereo unspecified),-15.9%,–
CCCC(=O)Nc1ncnc2c1ncn2[C@@H]1O[C@@H]2COP(=O)(O)O[C@H]2[C@H]1OC(=O)CCC,-15.4%,–
CCCCNC(=S)N=Nc1c(O)[nH]c2ccccc12,29.1%,–
COc1cc(OC)c(OC)cc1/C=C/C(=O)c1ccc(NS(=O)(=O)c2ccc(C)cc2)cc1,–,13 µM (active)
COc1ccc(CNC(=O)COc2ccc(C(=O)c3ccc(F)cc3)cc2)cc1,–,3.26 µM (active)
CNCc1ccccc1Sc1ccc(O)c(O)c1,–,23.1 µM (active)
NNC(=O)/C(=C\c1ccco1)NC(=O)c1ccco1,-4.29%,–
CC(/C=C/c1ccccc1)=N\NC(=S)NC(C)C,28.3%,–
COc1ccc(N(CC(=O)NC2CCCC2)C(=O)Cn2nnc(-c3ccc(OC)c(OC)c3)n2)c(OC)c1,-8.97%,–
COc1cc2c(cc1OC)C(C)N(C(=O)c1cc(C)on1)CC2 (stereo unspecified),–,5.8 µM (active)
Cc1ccc(NS(=O)(=O)c2cc(-c3n[nH]c(=O)c4ccccc34)ccc2C)cc1,–,18.4 µM (active)
COCCCNC(=O)C[C@H]1C[C@H](C(=O)N2CCCCC2)[C@@]2(C)c3[nH]c4ccc(Cl)cc4c3CCN2C1=O,-15.7%,–
COc1cc(-c2noc(C)c2-c2ccc(N(C)C)nc2)cc(OC)c1OC,–,2.31 µM (active)
Fc1cccc2sc(Nc3nnc(-c4ccccc4)o3)nc12,–,0.13 µM (active)
COc1cc(Nc2c3c(nc4ccccc24)CCC3)cc(OC)c1OC,–,18.4 µM (active)
Cc1nn(C)cc1CNC(=O)COc1ccc(Cl)cc1Cl,-20.7%,–
CC(C)(C)NNC(=S)Nc1cccc(C(F)(F)F)c1,-1.75%,–

SMILES,"activity change, negative = inhibition",Potency
COc1ccc2c(c1)C(C)=CC(C)(C)N2S(=O)(=O)c1ccc(NC(C)=O)cc1,–,3.26 µM (active)
O=C(N/N=C/C(Br)=C\c1ccccc1)c1ccc2nc[nH]c2c1,35.2%,–
Cc1cc(NC(=O)CSc2nc3ccccc3c(=O)n2C2CCCC2)no1,–,4.61 µM (active)
COC(=O)Nc1nc2ccc(Sc3ccccc3)cc2[nH]1,52%,–
NC(=S)Nc1nc2ccccc2s1,-0.485%,–
COC(=O)c1ccc(C)c(NS(=O)(=O)c2ccc(OC)cc2)c1,–,1.84 µM (active)
O=c1cc(-c2cccc(F)c2)[nH]c2ccccc12,–,3.66 µM (active)
CCN1C(=O)c2cccc3c(NC(=O)c4ccc(OC)c(OC)c4)ccc1c23,–,10.3 µM (active)
O=C(CCl)Nc1cc(S(=O)(=O)N2CCCCCC2)ccc1Cl,–,20.6 µM (active)
CCCSc1nc(C)c(C(C)=O)cc1C#N,–,16.4 µM (active)
COC(=O)c1[nH]c2c(c1C)C(=O)CC(c1ccccc1)C2 (stereo unspecified),–,1.3 µM (active)
COc1ccc(NC(=S)N/N=C/c2ccc(F)c(F)c2)cc1,-4.94%,–
CCOc1cc(/C=N/O)ccc1OCc1ccccc1F,-15.1%,–
C/C(=N\NC(=O)COc1ccccc1-c1ccccc1)c1ccccn1,41.6%,–
CN(C)c1ccc(-c2nn3c(-c4ccccc4Cl)nnc3s2)cc1,–,2.91 µM (active)
Cc1ccc(-n2cc(CNCCc3ncc(C)[nH]3)c(-c3ccc(F)cc3)n2)cc1,-19.7%,–
Cc1[nH]n(C(N)=S)c(=O)c1N=Nc1cccc(Cl)c1,-15.4%,–
Nc1ncnc2c1ncn2[C@@H]1O[C@H](CNCc2cccc(C#Cc3ccccc3)c2)[C@@H](O)[C@H]1O,-20.2%,–
C/C(=N\NC(=O)COc1ccc(C(C)(C)C)cc1)c1ccc(N2CCOCC2)cc1,-11.3%,–
O=C(N1CCN(c2ccccn2)CC1)N1c2ccccc2Sc2ccccc21,–,7.31 µM (active)
CCCC1=Nc2cc(C(=O)NC3CCCCC3)ccc2Sc2ccc(C)cc21,–,0.259 µM (active)
OC[C@H]1O[C@@H](n2cnc3c(NC4CCCC4)ncnc32)[C@H](O)[C@@H]1O,–,1.84 µM (active)
CC1=C/C(=N\NC(=S)NCc2ccccc2)CC1,-7.8%,–
COc1ccccc1OCCCN1C(=O)C(=O)c2cccc(C)c21,-9.96%,–

# From PubChem BioAssay AID651558 (National Center for Advancing Translational Sciences (NCATS), 2012)
